Bioassay records from PubChem BioAssay.
ADAM10 inh: inhibits human ADAM10. 370,000 tested, 0.62% active. recombinant ADAM10, EDANS/DABCYL FRET peptide cleavage, 3 h. O14672. inhibition, % at 7 µM;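 active = inhibition above a per-campaign cutoff equal to the mean of compounds falling between control-based bounds plus 3 SD, cut at about 20% in these data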;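 also: 0% = DMSO wells while the 100% control is not disclosed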
NR3A LBD binder: modulates the human NR3A ligand-binding domain | AID 1259313 | Tm shift relative to glycine control, % at 25 µM | NR3A LBD differential scanning fluorimetry, Tm shift; 0% = protein alone, 100% = glycine-bound protein | 340,000 tested, 2.5% active;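 active = melting temperature shift of at least 10% of the positive control shift, at one fixed dose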
KLK7 zymogen act: proKLK7 (human) activation, primary screen | activation, % at 7 µM | 370,000 tested, 0.9% active | purified proKLK7, EDANS-DABCYL substrate fluorescence; 100% is mature enzyme control, 0% vehicle | P49862;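 active = activation above the mean of all tested compounds plus 3 SD, computed per campaign excluding outliers beyond control limits, cut at about 13% in these data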
FAS-TE inh: inhibitors of human fatty acid synthase thioesterase domain | recombinant FAS-TE, OMFH fluorogenic substrate, fluorescence endpoint | 360,000 tested, 0.67% active | P49327 | inhibition, % at 15 µM;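 active = compounds whose normalised, plate-corrected inhibition of enzyme fluorescence in the single-dose primary screen is 50% or more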;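 also: 0% = DMSO with enzyme and 100% = substrate without enzyme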
ADAM17 inh: inhibitors of human ADAM17; P78536; inhibition, % at 6.95 µM; recombinant ADAM17, EDANS/DABCYL FRET peptide cleavage; 370,000 tested, 0.83% active;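 active = inhibition above the mean of compounds lying between control limits plus 3 SD, set per campaign, cut at about 8.5% in these data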;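 also: 0% = DMSO-only wells as the low control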
Target sequence (P78536 215-824 limits assumed): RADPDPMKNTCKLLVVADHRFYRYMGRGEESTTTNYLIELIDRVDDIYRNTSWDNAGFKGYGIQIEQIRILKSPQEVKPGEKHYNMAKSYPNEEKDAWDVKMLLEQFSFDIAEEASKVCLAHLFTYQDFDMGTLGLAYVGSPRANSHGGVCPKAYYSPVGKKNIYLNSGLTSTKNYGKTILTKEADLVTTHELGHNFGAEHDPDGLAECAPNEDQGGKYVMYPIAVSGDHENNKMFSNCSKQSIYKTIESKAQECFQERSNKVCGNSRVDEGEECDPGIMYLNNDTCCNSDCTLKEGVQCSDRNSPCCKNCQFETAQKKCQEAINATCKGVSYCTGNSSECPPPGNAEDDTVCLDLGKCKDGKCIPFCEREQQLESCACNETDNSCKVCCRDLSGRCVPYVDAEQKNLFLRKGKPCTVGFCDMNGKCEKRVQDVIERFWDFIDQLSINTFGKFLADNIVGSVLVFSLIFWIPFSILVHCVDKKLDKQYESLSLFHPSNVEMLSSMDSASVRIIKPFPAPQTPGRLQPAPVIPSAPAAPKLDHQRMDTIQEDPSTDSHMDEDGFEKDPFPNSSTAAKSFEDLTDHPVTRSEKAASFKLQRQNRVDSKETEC
* = called active by the depositor; i = inactive; / = not tested or not shown; ! = not active in a repeat. A selection: hits, their analogues and other compounds. The true share with any hit is near 4.6%.

SMILES	ADAM10 inh	NR3A LBD binder	KLK7 zymogen act	FAS-TE inh	ADAM17 inh
Cc1ccc(O)c(/C=N/NC(=O)c2[nH]ncc2Br)c1	-3	-16	0	-8	0
Cc1cc(C)cc(Cn2c3ccc(NC(=O)NCc4ccccc4)cc3c(=O)n2C)c1	i	/	-2	-1	i
N#Cc1ccccc1N/C=C/C(=O)c1ccc(Cl)cc1	-4	36*	-1	25	0
O=S1(=O)c2ccc(N3CCC[C@@H]3CO)cc2O[C@@H]2CCN1C2	-5	/	0	/	-10
O=C(COC(=O)c1cc(S(=O)(=O)N2CCOCC2)ccc1Cl)Nc1ccc(Cl)cn1	-18	/	0	3	-1
O=C(Nc1ccc(Cl)cc1)c1nc[nH]c1C(=O)NCCCCNC(=O)c1[nH]cnc1C(=O)Nc1ccc(Cl)cc1	2	26*	1	7	-7
C(=N\Nc1ncnc2ccccc12)/c1ccccc1	-37	-45	1	-2	-16
Oc1ccc(/C=N/Nc2cccc(Cl)n2)c(O)c1	0	27*	-1	4	4
Cc1ccc2c(c1)-c1c(cnn1CC(=O)NCCc1ccc(O)cc1)CO2	-5	/	0	/	-2
CCOC(=O)C1CCN(C(=O)CN2C(=O)c3ccccc3S2(=O)=O)CC1	-5	18*	1	-7	-1
COc1ccc(C(c2nnnn2C2CCCC2)N2CCC(C(N)=O)CC2)c(OC)c1 (stereo unspecified)	1	14*	0	-7	0
CCOc1ccccc1CN(Cc1ccco1)S(=O)(=O)c1ccc(-n2cnnn2)c(OC)c1	18	1	0	30	12*
O=c1cc(N2CCN(c3cccc(C(F)(F)F)c3)CC2)[nH]c(=O)n1-c1ccccc1	9	/	/	/	0
COc1ccc(-n2c(COc3ccc(C)cc3)nnc2SCC(=O)Nc2ccc(S(=O)(=O)Nc3cc(C)nc(C)n3)cc2)cc1	5	/	0	/	0
Cc1ccc(-c2c(C(=O)O)c(C(=O)O)c3n2CSC3)cc1	-5	0	0	-7	-5
Cc1cccc(NC(=S)N/N=C/c2cccc([N+](=O)[O-])c2)c1	/	150*	/	24	/
O=C(Cc1ccccc1)Nc1ccc(C(=O)Nc2ccc(O)cc2)cc1	-12	35*	5	-10	-4
CC(C)CCNC(=O)NC(=O)COC(=O)/C=C/c1cnc2ccccc2n1	-3	11*	0	-46	-3
Cc1ccc(SCC(=O)Nc2ccc(-c3nc4ccccc4[nH]3)cc2)cc1	-7	35*	1	-10	-2
O=C(COC(=O)c1ccc(Cl)c(S(=O)(=O)N2CCN(c3ccc(F)cc3)CC2)c1)Nc1cccc(Cl)c1	-1	25*	0	37	1
Cc1cc(NC(=O)COC(=O)C2CC(=O)N(c3cccc(Cl)c3)C2)no1 (stereo unspecified)	-1	0	0	-7	-1
O=C(Nc1ccc(C(F)(F)F)cc1)c1cc(-c2cccnc2)nc2ccc(Br)cc12	-1	34*	0	28	-4
COc1ccc(/C=C(/C(=O)Nc2ccccc2C(=O)N2CCCC2)c2ccccc2)cc1	12	-2	0	16	4
CCOC(=O)c1c(C)[nH]c(C(=O)OCC(=O)Nc2sccc2C(N)=O)c1C	-9	29*	1	-1	-3
O=[N+]([O-])c1ccc(N/N=C/c2ccc[nH]2)cc1	7	25*	0	-7	3
SMILES	ADAM10 inh	NR3A LBD binder	KLK7 zymogen act	FAS-TE inh	ADAM17 inh
N#C/C(=C\c1ccc(-c2ccccc2Cl)o1)C(=O)Nc1nc2ccccc2s1	3	18*	0	3	0
COc1ccccc1CCn1cnc(-c2cccc(F)c2)c1CC(C)C	10	/	0	/	1
Cc1ccc(NC(=O)NNC(=O)CCn2nc(C)c([N+](=O)[O-])c2C)cc1C	-7	/	0	/	-1
COC(=O)[C@]12C[C@H](CC(=O)NCCc3ccccc3OC)C(=O)N(Cc3ccccc3)C1=C[C@H](C1CCCC1)O[C@@H]2C	11	/	-1	/	4
c1ccc(-c2nc(-c3cccnc3)cs2)cc1	5	0	0	5	-4
CC(C)c1nc2sc3c(=S)nc[nH]c3c2c2c1CCC2	-4	38*	0	3	-2
CC1CCN(c2ccc(/C=C(\C#N)c3nn(-c4ccccc4)c(N)c3C#N)cc2[N+](=O)[O-])CC1	-1	10*	-1	18	0
COc1cccc(/C=N/Nc2ccc([N+](=O)[O-])cn2)c1O	-3	29*	0	8	-3
CCOC(=O)[C@]12CCCC=C1N(CCCOC)C(=O)[C@@H]2CC(=O)N1CCN(C(=O)c2ccco2)CC1	-11	/	0	/	-5
CCOC(=O)c1ccc(NC(=S)NN)cc1	8	-2	0	-3	-5
N=C1S/C(=C\c2ccccc2F)C(=O)N1c1ccc(F)cc1	0	11*	1	-3	0
CC1CCCN(Cc2c(O)ccc3c4c(c(=O)oc23)CCCC4)C1 (stereo unspecified)	i	0	101*	-5	i
O=C(O)c1cccc2c1C(=O)c1ccc(-c3ccc(F)cc3OCc3ccccc3)cc1S2(=O)=O	/	13*	/	7	/
CC(=O)C1=C(C)NC(SCC(=O)Nc2nc3ccccc3s2)=C(C#N)C1c1ccc(Cl)cc1 (stereo unspecified)	0	12*	-3	26	2
COc1cccc(Cn2cc(COC(=O)NCCc3ccccc3)nn2)c1	-2	/	-1	/	2
O=C(Nc1ccc(Br)cc1F)c1ccc2c(c1)N(Cc1ccccc1)C(=O)CS2=O (stereo unspecified)	2	14*	0	19	6
C#CCN(CC=C)Cc1ccc(OC)cc1OC	0	/	0	/	-3
C=CC[C@@H](Cc1ccc(F)cc1)C(=O)OC[C@H]1CCCN1C(=O)[C@@H](CC=C)CC(=O)N(CCO)Cc1ccccc1	-2	2	0	17	8
CCc1cc(=O)oc2cc(C)c(CN3CCCC3)c(O)c12	-2	-3	-2	0	-1
COc1ccc(C(=O)CSc2nnc(-c3cccc(Cl)c3)n2Cc2ccco2)cc1	-4	/	0	/	-2
C[C@H]1/C=C/CC(=O)N[C@@H](c2ccc3ccccc3c2)[C@@H](C)/C=C/CC(=O)N[C@H]1c1ccc2ccccc2c1	3	/	0	/	-1
Cc1ccc(NS(=O)(=O)c2ccc(NC(=O)c3cccs3)cc2)c(C)c1	11	29*	0	15	7
Cc1ccc(CN2CCCCC(NC(=O)c3ccccc3)C2=O)cc1 (stereo unspecified)	-1	/	0	/	-5
COc1c(CC=C(C)C)cc(C2CC(=O)c3c(O)cc(O)cc3O2)c(CC=C(C)C)c1O (stereo unspecified)	/	22*	/	/	/
CCCN(CCC)Cc1c(C(=O)N/N=C/c2c[nH]c3ccccc23)nnn1-c1nonc1N	15	22*	-1	13	3
Cc1c(C(=O)Nc2ccc(C(F)(F)F)cc2)sc2ncn(CC(=O)N3CCN(c4ccccn4)CC3)c(=O)c12	-6	23*	0	19	-5
Cc1nc2ccccc2nc1N/N=C/c1ccc(O)cc1	-23	11*	0	-4	-5
Cc1ccc(Nc2nc(C)cs2)cc1	-2	26*	-1	-4	1
